We go through five compounds from PubChem BioAssay.

The subject of test [1] is PRMT1 (protein arginine N-methyltransferase 1). Nature of the test: PRMT1 binders on small-molecule microarrays, primary screen, biochemical, small-molecule microarray, 635 nm fluorescence (AID 1088).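 Also: binding of Prmt1 protein to compounds spotted on small-molecule microarray slides.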 Particulars: small-molecule microarray binding, higher = more signal.
A short description of test [2]: yeast growth modulation, basal conditions, primary screen, YJM789 clinical isolate, OD600, 24 h (AID 1089).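 Also: growth of clinical yeast isolate S. cerevisiae YJM 789 seeded 1000 cells per well; test concentration not given here.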 The settings on record: S. cerevisiae YJM789 growth, higher = more signal, called active from +8 up or from −8 down.
Test [3] in a line: fission yeast growth modulation, primary screen, strain 972, OD600, 24 h, no modulator (AID 1090).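 Also: basal condition with compound alone and no growth modifier present; test concentration not given here.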 The settings on record: S. pombe 972 growth, higher = more signal, called active from +8 up or from −8 down.
A short description of test [4]: S. cerevisiae growth modulation with rapamycin, primary screen, strain BY4716, OD600, 96 h (AID 1091). Also: test concentration not given here. Particulars: higher = more signal, called active from +8 up or from −8 down.
Test [5] deals with Torsin-1A-interacting protein 2 (Homo sapiens) (UniProt Q8NFQ8). Nature of the test: LULL1 binders on small-molecule microarray, primary screen, cell lysate, human LULL1 lysate, 635/667 nm fluorescence (AID 1092).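 Also: probe is lysate of COS7 cells overexpressing human LULL1; score merges per-feature 667 nm fluorescence with signal-to-noise.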 The settings on record: hLULL1 lysate binding, 635 nm fluorescence, higher = more signal.
A short description of test [6]: E. coli growth modulation, two-sided OD650, primary screen, E. coli filamentation project, strain DRC41, 24 h (AID 1093).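 Also: MC1000 strain lacking acrAB efflux and sulA so SOS filamentation is blocked; test concentration not given here.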 The settings on record: OD650, 24 h, higher = more signal, called active from +8 up or from −8 down.
Test [7] is described as follows: small-molecule microarray binders of probe aLefty2, primary screen, biochemical, biotinylated probe, 635/667 nm fluorescence (AID 1094).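 Also: score merges spot fluorescence near 667 nm with spot signal-to-noise ratio.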 The settings on record: higher = more signal.
For test [8], the system named is Noggin (protein binding on small-molecule microarray). Nature of the test: Noggin binders on small-molecule microarray, primary screen, biochemical, 635/667 nm fluorescence (AID 1095).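 Also: score merges 667 nm feature fluorescence with signal to noise over triplicate slides.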 Particulars: 635 nm fluorescence, higher = more signal.
Test [9] concerns the target Neurogenic locus notch homolog protein 3 (Homo sapiens) (UniProt Q9UM47). Nature of the test: NOTCH3 binders on small-molecule microarray, primary screen, biochemical, 635/667 nm fluorescence (AID 1096). Particulars: NOTCH3 binding, 635 nm fluorescence, higher = more signal.
The nature of test [10]: small-molecule microarray binders of probe aEGFR, primary screen, biochemical, biotinylated probe, 635/667 nm fluorescence (AID 1097).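 Also: probe is a biotinylated anti-EGFR antibody binding compounds printed on slides; score combines fluorescence near 667 nm and signal to noise of each spot.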 The settings on record: higher = more signal.
Test [11] relates to Plasmodium falciparum Sir2 (PF13_0152, Sir2A). Nature of the test: pfSir2 binders on small-molecule microarrays, primary screen, biochemical, small-molecule microarray, 635 nm fluorescence (AID 1098).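 Also: score merges spot fluorescence intensity with its signal-to-noise ratio.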 The settings on record: small-molecule microarray binding, fluorescence 635 nm; higher = more signal.
Test [12] in a line: small-molecule microarray binders of probe aDKK1, primary screen, biochemical, biotinylated probe, 635/667 nm fluorescence (AID 1099).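 Also: score merges 667nm spot fluorescence with signal to noise across triplicate slides; reference of the scale not given here.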 The settings on record: higher = more signal.
A short description of test [13]: small-molecule microarray binders of probe aCHRDL2, primary screen, biochemical, biotinylated probe, 635/667 nm fluorescence (AID 1100). The settings on record: higher = more signal.
The nature of test [14]: splicing luciferase reporter signal modulators, primary screen, spliceosome inhibition project, cell-based, HEK293, splice +/- reporter (AID 1101).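 Also: HEK293 cells carrying a splicing-competent luciferase reporter gene; test concentration not given here.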 Particulars: luminescence, 24 h, higher = more signal, called active from +8 up or from −8 down.
The target of test [15] is Fibroblast growth factor 10 (Homo sapiens) (UniProt O15520). Nature of the test: FGF10 binders on small-molecule microarrays, primary screen, biochemical, small-molecule microarray, 635 nm fluorescence (AID 1102). The settings on record: FGF10 binding, fluorescence 635 nm, higher = more signal.
The subject of test [16] is glycogen synthase kinase-3 (GSK3A per assay name; protocol says GSK3B). Nature of the test: GSK3 binders on small-molecule microarrays, primary screen, biochemical, small-molecule microarray, 635 nm fluorescence, GSK3A (AID 1103). Also: the record names both GSK3A and GSK3B. The settings on record: small-molecule microarray binding, fluorescence 635 nm; higher = more signal.
The target in test [17] is Epidermal growth factor receptor (Homo sapiens) (UniProt P00533). Nature of the test: EGFR binders on small-molecule microarrays, primary screen, biochemical, small-molecule microarray, 635 nm fluorescence (AID 1104).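 Also: score merges 667 nm emission intensity with spot signal to noise over triplicate slides.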 The settings on record: EGFR binding, higher = more signal.
In test [18] the target is Follistatin-related protein 3 (Homo sapiens) (UniProt O95633). Nature of the test: FSTL3 binders on small-molecule microarrays, primary screen, biochemical, small-molecule microarray, 635 nm fluorescence (AID 1105).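 Also: score merges emission near 667 nm and signal to noise per printed spot across three slides.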 The settings on record: FSTL3 binding, higher = more signal.
For test [19], the target named is Dickkopf-related protein 1 (Homo sapiens) (UniProt O94907). Nature of the test: DKK1 binders on small-molecule microarrays, primary screen, biochemical, small-molecule microarray, 635 nm fluorescence scan (AID 1106).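 Also: score merges emission near 667 nm with signal to noise over three replicate slides.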 The settings on record: DKK1 binding, higher = more signal.
The test system of test [20] is Inhibin beta A chain (activin A). Nature of the test: INHBA (activin A) binders on microarrays, primary screen, biochemical, small-molecule microarray, 635 nm fluorescence scan (AID 1107).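 Also: mouse activin A protein probed at 4.33 µg/mL on printed slides; score merges bound-protein fluorescence near 667 nm with spot signal-to-noise.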 The settings on record: small-molecule microarray binding, higher = more signal.

SMILES strings stand for the structures. Calls of active or inactive are those of the source.

Dickkopf-related protein 1 (Homo sapiens), sequence (O94907 whole entry, looked up): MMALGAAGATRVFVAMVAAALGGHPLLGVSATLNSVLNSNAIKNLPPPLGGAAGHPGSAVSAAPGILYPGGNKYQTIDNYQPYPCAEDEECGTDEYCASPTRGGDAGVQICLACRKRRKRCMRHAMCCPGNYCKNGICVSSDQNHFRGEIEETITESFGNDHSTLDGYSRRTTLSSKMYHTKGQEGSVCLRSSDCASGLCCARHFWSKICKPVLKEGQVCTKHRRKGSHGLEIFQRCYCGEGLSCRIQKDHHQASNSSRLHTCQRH
Fibroblast growth factor 10 (Homo sapiens), sequence (O15520 whole entry, looked up): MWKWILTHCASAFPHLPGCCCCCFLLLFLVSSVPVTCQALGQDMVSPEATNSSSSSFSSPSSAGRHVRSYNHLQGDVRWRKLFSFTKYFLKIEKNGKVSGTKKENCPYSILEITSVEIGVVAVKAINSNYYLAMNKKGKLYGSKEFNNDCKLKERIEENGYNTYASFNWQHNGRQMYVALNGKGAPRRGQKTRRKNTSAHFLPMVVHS
Torsin-1A-interacting protein 2 (Homo sapiens), sequence (Q8NFQ8 whole entry, looked up): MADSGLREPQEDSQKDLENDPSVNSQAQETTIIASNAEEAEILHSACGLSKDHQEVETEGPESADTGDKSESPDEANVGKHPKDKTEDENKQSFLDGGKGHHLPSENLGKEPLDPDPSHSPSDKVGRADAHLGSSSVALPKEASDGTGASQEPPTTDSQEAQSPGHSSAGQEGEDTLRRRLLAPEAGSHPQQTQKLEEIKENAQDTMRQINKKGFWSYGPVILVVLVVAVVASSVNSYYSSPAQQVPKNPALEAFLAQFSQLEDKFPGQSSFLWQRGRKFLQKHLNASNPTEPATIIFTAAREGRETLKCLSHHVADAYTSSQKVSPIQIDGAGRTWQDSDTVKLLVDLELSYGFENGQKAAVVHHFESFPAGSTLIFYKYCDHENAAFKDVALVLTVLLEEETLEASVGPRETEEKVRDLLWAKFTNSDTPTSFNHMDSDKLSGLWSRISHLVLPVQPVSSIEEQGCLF
Follistatin-related protein 3 (Homo sapiens), sequence (O95633 whole entry, looked up): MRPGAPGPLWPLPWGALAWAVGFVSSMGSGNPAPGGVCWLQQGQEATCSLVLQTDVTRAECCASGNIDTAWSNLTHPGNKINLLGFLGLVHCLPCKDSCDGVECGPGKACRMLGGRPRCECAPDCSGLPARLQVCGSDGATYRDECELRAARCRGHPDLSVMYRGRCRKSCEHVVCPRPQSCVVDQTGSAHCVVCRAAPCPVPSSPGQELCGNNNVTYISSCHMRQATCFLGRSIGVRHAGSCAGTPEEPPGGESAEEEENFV
Neurogenic locus notch homolog protein 3 (Homo sapiens), sequence (Q9UM47 whole entry, looked up): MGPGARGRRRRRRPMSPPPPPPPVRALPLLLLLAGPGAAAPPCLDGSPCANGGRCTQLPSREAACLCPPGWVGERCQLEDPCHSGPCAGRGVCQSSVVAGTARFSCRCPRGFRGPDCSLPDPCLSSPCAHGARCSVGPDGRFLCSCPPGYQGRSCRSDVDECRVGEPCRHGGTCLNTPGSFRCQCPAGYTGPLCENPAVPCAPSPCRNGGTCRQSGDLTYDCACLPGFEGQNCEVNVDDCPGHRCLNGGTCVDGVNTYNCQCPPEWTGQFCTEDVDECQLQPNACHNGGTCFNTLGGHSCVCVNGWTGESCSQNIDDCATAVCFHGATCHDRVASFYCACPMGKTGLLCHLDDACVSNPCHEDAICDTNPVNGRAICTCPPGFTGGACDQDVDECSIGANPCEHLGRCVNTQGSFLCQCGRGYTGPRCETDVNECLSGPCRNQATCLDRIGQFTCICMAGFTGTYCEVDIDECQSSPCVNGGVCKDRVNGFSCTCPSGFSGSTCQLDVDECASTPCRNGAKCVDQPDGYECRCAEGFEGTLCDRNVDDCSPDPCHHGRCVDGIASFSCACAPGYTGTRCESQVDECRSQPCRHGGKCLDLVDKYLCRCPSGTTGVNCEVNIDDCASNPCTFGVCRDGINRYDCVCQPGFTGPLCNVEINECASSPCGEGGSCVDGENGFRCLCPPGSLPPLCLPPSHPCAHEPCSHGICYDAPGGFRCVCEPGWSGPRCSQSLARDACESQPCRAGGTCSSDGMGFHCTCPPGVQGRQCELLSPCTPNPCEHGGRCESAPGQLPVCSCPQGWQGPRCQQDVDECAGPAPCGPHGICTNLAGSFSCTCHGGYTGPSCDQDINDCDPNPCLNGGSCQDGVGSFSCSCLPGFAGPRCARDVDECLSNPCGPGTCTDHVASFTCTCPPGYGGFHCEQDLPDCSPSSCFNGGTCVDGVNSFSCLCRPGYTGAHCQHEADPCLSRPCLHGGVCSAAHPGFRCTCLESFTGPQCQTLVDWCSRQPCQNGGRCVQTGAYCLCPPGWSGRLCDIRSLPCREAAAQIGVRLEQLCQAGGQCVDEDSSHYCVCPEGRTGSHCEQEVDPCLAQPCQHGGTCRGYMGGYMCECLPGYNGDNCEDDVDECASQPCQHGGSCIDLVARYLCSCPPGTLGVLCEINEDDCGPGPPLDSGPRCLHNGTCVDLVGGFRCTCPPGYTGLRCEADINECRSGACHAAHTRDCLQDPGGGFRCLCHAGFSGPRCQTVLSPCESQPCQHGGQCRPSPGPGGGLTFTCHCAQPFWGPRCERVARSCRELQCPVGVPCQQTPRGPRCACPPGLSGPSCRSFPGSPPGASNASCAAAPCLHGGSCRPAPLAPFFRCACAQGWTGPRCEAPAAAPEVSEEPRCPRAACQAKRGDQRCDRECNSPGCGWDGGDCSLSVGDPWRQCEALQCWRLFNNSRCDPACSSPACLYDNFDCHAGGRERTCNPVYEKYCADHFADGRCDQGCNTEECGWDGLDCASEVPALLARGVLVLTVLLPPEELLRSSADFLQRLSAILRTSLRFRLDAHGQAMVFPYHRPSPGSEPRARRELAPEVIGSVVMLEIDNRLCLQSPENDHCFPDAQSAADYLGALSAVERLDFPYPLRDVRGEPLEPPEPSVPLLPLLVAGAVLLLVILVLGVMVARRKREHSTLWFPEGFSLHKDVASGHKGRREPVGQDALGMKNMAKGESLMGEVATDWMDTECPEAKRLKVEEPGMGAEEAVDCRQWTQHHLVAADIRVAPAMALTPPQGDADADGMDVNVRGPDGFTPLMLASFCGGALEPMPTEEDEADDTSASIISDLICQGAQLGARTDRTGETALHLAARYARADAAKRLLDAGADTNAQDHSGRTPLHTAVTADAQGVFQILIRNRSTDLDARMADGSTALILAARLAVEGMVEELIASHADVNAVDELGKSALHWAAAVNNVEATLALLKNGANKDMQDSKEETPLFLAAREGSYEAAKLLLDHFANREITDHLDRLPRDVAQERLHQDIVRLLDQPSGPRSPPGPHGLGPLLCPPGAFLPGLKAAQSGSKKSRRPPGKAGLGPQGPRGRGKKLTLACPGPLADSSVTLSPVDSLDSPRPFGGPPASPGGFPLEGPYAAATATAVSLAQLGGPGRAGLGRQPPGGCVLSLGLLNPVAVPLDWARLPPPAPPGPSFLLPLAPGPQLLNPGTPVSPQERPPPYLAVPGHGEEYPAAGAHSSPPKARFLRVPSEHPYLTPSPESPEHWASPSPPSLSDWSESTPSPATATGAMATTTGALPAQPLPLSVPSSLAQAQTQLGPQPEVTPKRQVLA
Epidermal growth factor receptor (Homo sapiens), sequence (P00533 whole entry, looked up): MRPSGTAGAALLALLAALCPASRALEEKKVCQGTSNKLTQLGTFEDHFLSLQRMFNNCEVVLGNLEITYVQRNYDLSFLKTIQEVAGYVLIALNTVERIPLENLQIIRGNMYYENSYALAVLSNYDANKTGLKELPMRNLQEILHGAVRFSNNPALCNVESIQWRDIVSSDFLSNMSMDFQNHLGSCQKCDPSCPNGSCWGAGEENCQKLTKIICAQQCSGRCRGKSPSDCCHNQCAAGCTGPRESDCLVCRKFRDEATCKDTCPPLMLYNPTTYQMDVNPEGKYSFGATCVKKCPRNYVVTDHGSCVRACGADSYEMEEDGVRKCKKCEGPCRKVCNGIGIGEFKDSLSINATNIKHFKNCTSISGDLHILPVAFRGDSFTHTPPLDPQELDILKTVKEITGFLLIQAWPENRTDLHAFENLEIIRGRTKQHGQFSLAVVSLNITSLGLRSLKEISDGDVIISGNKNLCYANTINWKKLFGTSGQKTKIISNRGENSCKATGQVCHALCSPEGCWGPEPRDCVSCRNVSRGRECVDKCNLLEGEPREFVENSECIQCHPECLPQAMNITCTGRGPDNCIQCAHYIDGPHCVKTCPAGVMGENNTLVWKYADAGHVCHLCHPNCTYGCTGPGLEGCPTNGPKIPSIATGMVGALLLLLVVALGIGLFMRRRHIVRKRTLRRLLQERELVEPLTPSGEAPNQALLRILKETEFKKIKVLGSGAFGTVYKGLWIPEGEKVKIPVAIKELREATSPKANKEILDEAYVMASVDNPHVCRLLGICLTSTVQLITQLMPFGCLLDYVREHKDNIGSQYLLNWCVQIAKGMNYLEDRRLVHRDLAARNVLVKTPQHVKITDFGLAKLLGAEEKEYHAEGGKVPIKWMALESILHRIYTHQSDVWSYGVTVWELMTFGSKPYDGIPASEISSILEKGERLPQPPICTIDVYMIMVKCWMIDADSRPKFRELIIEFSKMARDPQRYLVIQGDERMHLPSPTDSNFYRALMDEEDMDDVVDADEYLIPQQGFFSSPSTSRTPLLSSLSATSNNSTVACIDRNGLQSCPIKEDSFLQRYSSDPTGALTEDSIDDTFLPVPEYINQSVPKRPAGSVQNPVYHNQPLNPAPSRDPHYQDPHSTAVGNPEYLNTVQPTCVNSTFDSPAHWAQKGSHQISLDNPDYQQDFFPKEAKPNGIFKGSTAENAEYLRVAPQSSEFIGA

As to `COc1ccc(CCNC(=O)[C@@]2(Sc3ccc(C)cc3)CC(=O)N(Cc3cc(C(F)(F)F)cc(C(F)(F)F)c3)[C@@H]2c2ccc(CO)cc2)cc1`, the composite z-score in [1] was -0.772; in test [5], 0.92; in test [7], 0.344; in test [8], -1.69; in [9], -1.26; in test [10], -0.213. Besides, the composite z-score in [11] was 0.629; in test [12], 0.18; in [13], 1.14; in [15], -1.59; in test [16], -0.655; in [17] it was -1.81. Further, the composite z-score was -0.927 in [18], -1.88 in test [19] and -0.497 in test [20]. The z-score is -1.11 (inactive) in test [2]; -0.912 (inactive) in [3]; -0.683 (inactive) in test [4]; -0.466 (inactive) in [6]; 0.257 (inactive) in test [14].
For the compound `CN1C(=O)[C@]2(CCS(=O)(=O)c3ccccc3)N=C(c3ccc(OCCCO)cc3)O[C@@H]2c2ccccc21`, the composite z-score in test [1] was 1.54; in test [5], 3.41; in test [7], -0.0271; in test [8] it was 0.804; in test [9] it was 1.12; in [10], -0.168. Further, the composite z-score was 1.38 in test [11]; 0.0991 in test [12]; 0.89 in [13]; 0.458 in test [15]; 1.33 in test [16]; -0.0528 in [17]. In addition, the composite z-score in test [18] amounted to 0.669; in [19], 0.367; in [20], 0.3. For the same compound, the z-score in [2] is 0.921 (inactive); in test [3], -0.895 (inactive); in [4], 3.62 (inactive); in [6], -0.532 (inactive); in [14], -0.674 (inactive).
`C#CCN(C/C=C/c1ccccc1)[C@H](CO[Si](C)(C)C(C)(C)C)c1ccccc1`: the composite z-score in test [1] was 0.21; in test [5] it was 0.433; in [7], -0.264; in test [8], -0.0154; in test [9], -0.091; in test [10] it was -0.21. Besides, the composite z-score in test [11] was 0.209; in test [12], -0.454; in test [13], -0.541; in test [15], 0.108; in test [16], -0.871; in [17] it was -0.468. In addition, the composite z-score in test [18] is -0.261; in test [19], -0.156; in [20] it was -0.0543. Also, the z-score was 0.253 (inactive) in test [2]; -0.121 (inactive) in test [3]; 0.0066 (inactive) in test [4]; -0.347 (inactive) in test [6]; -0.736 (inactive) in test [14].
Regarding `COCCOC(=O)N1C(=O)[C@@]2(c3cc(C#CCCO)ccc31)[C@H](C(=O)N1CCN(c3ncccn3)CC1)[C@H]1C(=O)O[C@H](c3ccccc3)[C@H](c3ccccc3)N1[C@@H]2c1ccc(O)cc1`, the composite z-score in [1] is 1.54; in test [5], 2.04; in test [7], -0.299; in [8], 0.865; in test [9], 0.945; in [10], -0.219. Also, the composite z-score in test [11] was 1.3; in test [12] it was -0.499; in test [13] it was -0.345; in test [15] it was 1.16; in [16], 1.01; in test [17] it was 0.368. The composite z-score was 0.698 in [18], -0.0017 in [19] and -0.242 in test [20]. Also, the z-score was 0.114 (inactive) in test [2]; -0.161 (inactive) in test [3]; 1.63 (inactive) in [4]; 1.49 (inactive) in test [6]; 0.894 (inactive) in [14].
In the case of `O=C(NCC(F)(F)F)[C@@H]1c2ccccc2C(=O)N(CC23CC4CC(CC(C4)C2)C3)[C@H]1c1ccc(CO)cc1`, the composite z-score was 1.54 in test [1]; 1.81 in test [5]; -0.129 in test [7]; 1.14 in test [8]; 1.1 in test [9]; -0.0902 in test [10]. For the same compound, the composite z-score in test [11] is 0.586; in [12], -0.0677; in [13] it was -0.217; in test [15] it was 0.75; in [16], 0.804; in test [17], 0.169. For the same compound, the composite z-score in test [18] came to 0.858; in test [19], 0.26; in test [20], 0.47. Besides, the z-score in test [2] is -3.48 (inactive); in test [3], -1.94 (inactive); in [4] it was -1.47 (inactive); in test [6] it was 1.37 (inactive); in [14] it was -1.32 (inactive).
